Measured values: ChEMBL document CHEMBL3988442, “University of Dundee, Small-Polar-MMV Screening Library” (2021)
For some of these results: Potency and affinity values are given separately.

Experiments:
Parameters in all cases: scale not given: direction of the effect not stated beside the values
[1] = biological target: Protein translocase subunit SecA (Escherichia coli (strain K12)) (UniProt P10408); assay: Assay to Identify E. coli SecA ATPase Inhibitors; type: functional; settings: 30 µM
[2] = biological target: T1, Ubiquitin-activating enzyme e1, putative (Leishmania donovani (strain BPK282A1)) (UniProt E9BSI1); assay: Leishmania donovani Ubiquitin Activating Enzyme (LdE1); type: functional; settings: 30 µM
T1 sequence (whole entry): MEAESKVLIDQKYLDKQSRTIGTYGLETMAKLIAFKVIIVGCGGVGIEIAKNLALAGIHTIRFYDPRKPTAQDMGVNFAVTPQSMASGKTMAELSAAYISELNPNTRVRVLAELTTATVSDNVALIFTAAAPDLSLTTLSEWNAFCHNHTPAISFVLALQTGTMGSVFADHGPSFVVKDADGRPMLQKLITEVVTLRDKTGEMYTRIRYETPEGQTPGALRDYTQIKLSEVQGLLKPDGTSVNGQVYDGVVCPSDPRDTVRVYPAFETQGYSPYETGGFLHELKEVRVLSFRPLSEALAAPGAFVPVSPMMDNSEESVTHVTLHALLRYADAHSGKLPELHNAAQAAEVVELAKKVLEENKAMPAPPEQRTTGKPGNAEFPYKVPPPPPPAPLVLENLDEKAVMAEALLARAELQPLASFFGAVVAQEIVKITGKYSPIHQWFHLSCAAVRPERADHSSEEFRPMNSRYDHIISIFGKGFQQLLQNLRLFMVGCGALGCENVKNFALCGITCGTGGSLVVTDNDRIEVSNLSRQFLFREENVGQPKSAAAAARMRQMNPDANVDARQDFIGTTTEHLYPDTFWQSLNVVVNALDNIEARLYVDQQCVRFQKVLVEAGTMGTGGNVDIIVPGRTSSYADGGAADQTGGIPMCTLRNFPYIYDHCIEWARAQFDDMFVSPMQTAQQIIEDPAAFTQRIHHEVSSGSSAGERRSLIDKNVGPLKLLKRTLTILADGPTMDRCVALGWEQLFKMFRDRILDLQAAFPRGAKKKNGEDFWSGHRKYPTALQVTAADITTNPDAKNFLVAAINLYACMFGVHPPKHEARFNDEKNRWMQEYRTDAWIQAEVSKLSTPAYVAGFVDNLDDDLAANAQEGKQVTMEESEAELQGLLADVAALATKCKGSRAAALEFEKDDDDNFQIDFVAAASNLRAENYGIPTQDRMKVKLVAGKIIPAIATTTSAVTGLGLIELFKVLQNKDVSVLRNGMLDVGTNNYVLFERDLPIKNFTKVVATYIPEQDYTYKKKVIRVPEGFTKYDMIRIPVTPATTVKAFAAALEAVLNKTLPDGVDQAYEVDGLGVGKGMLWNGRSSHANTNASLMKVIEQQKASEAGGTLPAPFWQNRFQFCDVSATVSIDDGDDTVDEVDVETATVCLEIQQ

[3] = biological target: AMP-activated protein kinase, AMPK (Homo sapiens) (UniProt P54646+O43741+P54619+Q9UGJ0+Q9Y478+Q13131+Q9UGI9); assay: AMP-dependent Kinase enzyme assay. An in vitro enzyme assay that detects ADP turnover that is directly proportional to AMPK activity. This uses naive AMPK that is activated during the assay with MK-8722; type: functional; settings: 30 µM
[4] = biological target: Sialic acid-binding Ig-like lectin 9 (Homo sapiens) (UniProt Q9Y336); assay: Hs-Siglec9 ALPHAscreen SOP 20170721; settings: 10 µM
Trypanosoma cruzi = assay: Trypanosoma cruzi phosphomannomutase and mannose-1-phosphate guanylyltransferase assay; type: functional; settings: 10 µM
[5] = biological target: T2, Arginase-2, mitochondrial (Homo sapiens) (UniProt P78540); assay: in vitro enzyme assay to detect the production of urea directly proportional to the activity of Arginase II; type: functional; settings: 33.3 µM; note: in the data most compounds retested in dose-response had high values
T2 sequence (whole entry): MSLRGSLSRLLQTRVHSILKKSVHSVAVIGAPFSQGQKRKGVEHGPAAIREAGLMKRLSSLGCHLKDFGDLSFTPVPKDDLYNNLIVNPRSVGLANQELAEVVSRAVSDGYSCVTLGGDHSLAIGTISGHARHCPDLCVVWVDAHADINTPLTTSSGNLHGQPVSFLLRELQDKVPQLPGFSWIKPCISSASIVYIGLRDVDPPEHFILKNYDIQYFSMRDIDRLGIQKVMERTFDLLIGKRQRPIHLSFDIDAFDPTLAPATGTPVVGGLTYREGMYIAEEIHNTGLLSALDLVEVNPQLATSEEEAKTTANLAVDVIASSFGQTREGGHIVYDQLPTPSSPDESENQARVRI

[6] = biological target: T3, Proteasome subunit beta (Trypanosoma cruzi) (UniProt O96673); assay: Trypanosoma cruzi proteasome chymotrypsin-like activity (TcProtChymo) assay.; note: in the data most compounds retested in dose-response had high values; type: functional; settings: 9.37 µM
T3 sequence (whole entry): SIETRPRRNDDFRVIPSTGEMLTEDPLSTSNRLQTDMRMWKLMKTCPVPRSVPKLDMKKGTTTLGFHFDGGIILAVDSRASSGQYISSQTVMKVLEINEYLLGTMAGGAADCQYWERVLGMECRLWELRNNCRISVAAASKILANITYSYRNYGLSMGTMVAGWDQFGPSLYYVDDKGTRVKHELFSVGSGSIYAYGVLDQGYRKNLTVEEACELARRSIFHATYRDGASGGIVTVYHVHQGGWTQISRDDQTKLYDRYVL

Homo sapiens = species on record: Homo sapiens; assay: To identify inhibition of the IFN signalling (Jak-Stat) pathway via expression of an eGFP reporter gene under the control of an IFN-stimulated response element (ISRE) containing MxA promoter.; type: functional; settings: 30 µM
[7] = biological target: T4, Tyrosyl-tRNA synthetase, putative (Trypanosoma cruzi (strain CL Brener)) (UniProt Q4DSP6); assay: Trypanosoma cruzi tyrosyl tRNA synthetase (TcYRS) _High Tyrosine SOP; type: functional; settings: 30 µM; note: in the data most compounds retested in dose-response had high values
T4 sequence (whole entry): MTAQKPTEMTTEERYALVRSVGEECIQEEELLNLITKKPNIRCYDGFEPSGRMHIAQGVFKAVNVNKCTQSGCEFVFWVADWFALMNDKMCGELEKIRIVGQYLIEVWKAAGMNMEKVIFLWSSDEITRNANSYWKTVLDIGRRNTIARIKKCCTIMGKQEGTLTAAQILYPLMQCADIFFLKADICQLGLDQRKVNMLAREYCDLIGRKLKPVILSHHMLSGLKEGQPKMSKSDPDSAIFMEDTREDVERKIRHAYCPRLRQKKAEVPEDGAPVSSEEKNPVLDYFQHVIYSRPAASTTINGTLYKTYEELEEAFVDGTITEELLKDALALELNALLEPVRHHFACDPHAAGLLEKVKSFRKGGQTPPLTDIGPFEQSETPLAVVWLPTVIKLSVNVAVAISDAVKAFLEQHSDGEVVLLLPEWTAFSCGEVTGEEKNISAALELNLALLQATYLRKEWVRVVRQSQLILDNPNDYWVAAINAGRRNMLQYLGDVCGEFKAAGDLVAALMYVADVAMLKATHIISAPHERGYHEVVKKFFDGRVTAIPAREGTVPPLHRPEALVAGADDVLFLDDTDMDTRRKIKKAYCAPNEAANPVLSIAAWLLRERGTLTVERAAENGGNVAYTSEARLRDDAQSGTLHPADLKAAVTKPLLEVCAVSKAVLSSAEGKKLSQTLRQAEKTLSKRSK

[8] = biological target: T4, Tyrosyl-tRNA synthetase, putative (Trypanosoma cruzi (strain CL Brener)); assay: Trypanosoma cruzi tyrosyl tRNA synthetase (TcYRS) SOP; type: functional; settings: 30 µM
[9] = biological target: Chromo domain-containing protein 1 (Saccharomyces cerevisiae (strain ATCC 204508 / S288c) (Baker's yeast)) (UniProt P32657); assay: ScCHD-1 Enzyme Inhibition Assay; type: functional; settings: 30 µM; note: in the data most compounds retested in dose-response had high values
Chromo domain-containing protein 1 (Saccharomyces cerevisiae (strain ATCC 204508 / S288c) (Baker's yeast)), sequence (P32657 whole entry, the tested form may be a part): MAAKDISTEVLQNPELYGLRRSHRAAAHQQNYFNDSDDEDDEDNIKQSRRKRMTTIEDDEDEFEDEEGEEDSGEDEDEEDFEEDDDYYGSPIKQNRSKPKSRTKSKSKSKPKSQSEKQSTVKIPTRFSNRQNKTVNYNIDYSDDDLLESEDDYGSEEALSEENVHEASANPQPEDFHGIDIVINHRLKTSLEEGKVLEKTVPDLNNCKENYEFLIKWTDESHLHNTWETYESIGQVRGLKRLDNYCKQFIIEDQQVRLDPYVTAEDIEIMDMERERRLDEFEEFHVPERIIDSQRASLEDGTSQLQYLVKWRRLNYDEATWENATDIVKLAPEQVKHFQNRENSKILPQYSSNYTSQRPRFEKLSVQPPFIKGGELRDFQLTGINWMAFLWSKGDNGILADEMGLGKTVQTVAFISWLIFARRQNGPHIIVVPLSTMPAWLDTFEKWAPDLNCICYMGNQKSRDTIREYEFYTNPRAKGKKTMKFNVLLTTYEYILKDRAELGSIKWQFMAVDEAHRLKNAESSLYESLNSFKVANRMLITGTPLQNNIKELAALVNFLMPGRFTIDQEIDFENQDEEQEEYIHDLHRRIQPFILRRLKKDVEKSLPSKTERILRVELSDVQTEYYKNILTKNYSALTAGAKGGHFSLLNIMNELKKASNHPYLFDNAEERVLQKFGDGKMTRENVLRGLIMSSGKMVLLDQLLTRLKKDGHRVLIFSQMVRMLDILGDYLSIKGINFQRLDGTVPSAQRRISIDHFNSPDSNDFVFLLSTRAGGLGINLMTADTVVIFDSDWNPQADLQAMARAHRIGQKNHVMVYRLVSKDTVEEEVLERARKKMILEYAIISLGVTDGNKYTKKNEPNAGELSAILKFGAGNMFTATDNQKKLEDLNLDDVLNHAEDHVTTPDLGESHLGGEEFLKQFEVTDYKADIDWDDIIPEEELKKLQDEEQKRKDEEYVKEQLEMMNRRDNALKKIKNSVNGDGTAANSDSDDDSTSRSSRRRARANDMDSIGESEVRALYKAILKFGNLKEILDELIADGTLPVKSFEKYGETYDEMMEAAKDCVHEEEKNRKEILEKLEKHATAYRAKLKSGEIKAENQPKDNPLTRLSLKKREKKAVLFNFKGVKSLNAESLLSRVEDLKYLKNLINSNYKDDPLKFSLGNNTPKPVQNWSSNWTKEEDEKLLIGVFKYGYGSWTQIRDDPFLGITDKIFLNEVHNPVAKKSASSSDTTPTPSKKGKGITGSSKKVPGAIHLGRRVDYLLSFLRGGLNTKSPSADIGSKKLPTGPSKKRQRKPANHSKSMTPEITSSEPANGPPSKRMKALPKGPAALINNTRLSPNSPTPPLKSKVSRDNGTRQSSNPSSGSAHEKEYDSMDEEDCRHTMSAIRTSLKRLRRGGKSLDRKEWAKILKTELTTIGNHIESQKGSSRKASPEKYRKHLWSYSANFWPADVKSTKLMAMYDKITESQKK

Protein translocase subunit SecA (Escherichia coli (strain K12)), sequence (P10408 whole entry): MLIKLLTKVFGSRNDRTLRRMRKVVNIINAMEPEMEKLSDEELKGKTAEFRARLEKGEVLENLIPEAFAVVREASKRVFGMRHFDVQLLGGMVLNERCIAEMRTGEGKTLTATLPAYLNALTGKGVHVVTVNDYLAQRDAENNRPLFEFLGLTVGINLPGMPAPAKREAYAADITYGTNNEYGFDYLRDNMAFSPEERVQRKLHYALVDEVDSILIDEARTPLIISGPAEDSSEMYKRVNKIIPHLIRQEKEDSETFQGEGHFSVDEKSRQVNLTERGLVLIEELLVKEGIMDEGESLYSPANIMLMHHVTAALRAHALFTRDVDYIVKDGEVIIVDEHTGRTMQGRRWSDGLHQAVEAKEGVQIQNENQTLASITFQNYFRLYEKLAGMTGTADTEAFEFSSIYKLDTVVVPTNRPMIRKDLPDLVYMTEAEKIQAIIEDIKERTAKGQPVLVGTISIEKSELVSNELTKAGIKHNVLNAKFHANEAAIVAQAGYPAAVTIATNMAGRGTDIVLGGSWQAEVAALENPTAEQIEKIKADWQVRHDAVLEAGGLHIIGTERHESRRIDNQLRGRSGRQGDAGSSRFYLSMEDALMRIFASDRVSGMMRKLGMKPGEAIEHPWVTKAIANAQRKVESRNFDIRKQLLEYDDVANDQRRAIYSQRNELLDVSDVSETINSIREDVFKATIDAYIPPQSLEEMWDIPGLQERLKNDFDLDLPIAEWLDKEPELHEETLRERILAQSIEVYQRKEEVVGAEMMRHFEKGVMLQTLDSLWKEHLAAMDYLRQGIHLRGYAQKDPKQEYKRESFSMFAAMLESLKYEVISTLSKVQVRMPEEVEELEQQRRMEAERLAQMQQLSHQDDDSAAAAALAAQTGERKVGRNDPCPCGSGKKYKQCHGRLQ
Sialic acid-binding Ig-like lectin 9 (Homo sapiens), sequence (Q9Y336 whole entry): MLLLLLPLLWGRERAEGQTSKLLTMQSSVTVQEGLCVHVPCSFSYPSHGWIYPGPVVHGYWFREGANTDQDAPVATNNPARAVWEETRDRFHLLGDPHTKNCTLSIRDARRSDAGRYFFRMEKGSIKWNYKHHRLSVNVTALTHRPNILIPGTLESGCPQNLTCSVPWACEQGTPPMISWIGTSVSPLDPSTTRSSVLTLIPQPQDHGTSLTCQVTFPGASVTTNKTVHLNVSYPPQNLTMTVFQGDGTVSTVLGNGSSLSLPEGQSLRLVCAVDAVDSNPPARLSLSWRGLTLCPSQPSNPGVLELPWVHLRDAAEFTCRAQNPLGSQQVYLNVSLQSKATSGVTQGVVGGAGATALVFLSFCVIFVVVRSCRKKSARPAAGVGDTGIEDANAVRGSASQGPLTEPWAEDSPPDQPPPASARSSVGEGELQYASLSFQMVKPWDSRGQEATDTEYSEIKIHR

Row | SMILES | Percent Effect [1] [%] | Percent Effect [2] [%] | Percent Effect [3] [%] | Percent Effect [4] [%] | Percent Effect (Trypanosoma cruzi) [%] | Percent Effect [5] [%] | Percent Effect [6] [%] | Percent Effect (Homo sapiens) [%] | Percent Effect [7] [%] | Percent Effect [8] [%] | Percent Effect [9] [%]
1 | CC[C@H](C)[C@H](NC(=O)Cc1csc(-c2cccc(Cl)c2)n1)C(=O)O | -3.85 | 9.33 | 11.6 | 11.9 | 0.982 | -4.75 | 12.6 | -8.02 | 4.23 | 7.69 | -5.96
2 | CCn1nc(C(=O)N2CCCC(n3cncn3)C2)ccc1=O (stereo unspecified) | -3.67 | 5.2 | 7.01 | 5.16 | 6.76 | 2.74 | 9.78 | -15.3 | 0.952 | 11.8 | -10.3
3 | Cc1ccccc1CSc1nc(N)cc(N2CCOC(C(N)=O)C2)n1 (stereo unspecified) | -5.78 | 2.7 | -2.45 | -7.55 | -4.4 | 0.248 | 10 | 22.4 | 6.45 | 11.1 | -1.13
4 | Cc1nc(C)c(C(=O)N2CCCC2c2nnc3n2CCCCC3)s1 (stereo unspecified) | -2.68 | 13.5 | -4.05 | 1.58 | 0.586 | 5.42 | 14.3 | 3.62 | 11.9 | 11 | -0.436
5 | COc1c(CNC2CCCOc3ccccc32)c(C)nn1C (stereo unspecified) | -6.71 | 5.41 | -2.77 | 4.94 | 3.81 | 3.23 | 8.5 | -6.93 | 6.45 | 11.1 | -1.97
6 | O=C(NCC(O)c1cccs1)c1cccc(Cl)c1 (stereo unspecified) | -0.149 | 13.7 | 3.83 | 0.22 | 3.72 | 7.27 | 25.6 | 13.3 | 6.45 | 17.5 | -6.71
7 | O=C(CN(Cc1cccnc1)CC1CCCO1)Nc1ccc(F)cc1 (stereo unspecified) | -3.61 | 2.74 | 1.19 | 0.415 | -2.35 | -1.82 | 10.3 | 5.96 | 0 | 0 | 0.815
8 | C[C@H]1C[C@@H]2CCN(C(=O)c3ccncn3)C[C@H]2O1 | -5.91 | 0 | -1.04 | -0.649 | 1.56 | 2.08 | 1.27 | -2.6 | 5.94 | 8.54 | -3.12
9 | CCc1nnc(CN2CCN(C(=O)c3ccccn3)CC2)o1 | 0.554 | 10.4 | 1.99 | -1.91 | -0.881 | 6.53 | 4.45 | 24.1 | 5.71 | 9.41 | -20.1
10 | CC(=O)N1CCCC1c1nccc(C)n1 (stereo unspecified) | -4.82 | 8 | 9.75 | 7.48 | -0.984 | 3.5 | 4.67 | 3.01 | 3.19 | 11.5 | -1.52
11 | CCc1nc(CC(=O)NCC(Cc2ccc(F)cc2)C(N)=O)cs1 (stereo unspecified) | -8.91 | 5.26 | -6.2 | 10.1 | 7.89 | -3.55 | -2.21 | 11.5 | 4.25 | 13 | -14.4
